These results are taken from PubChem BioAssay AID504832 (National Center for Advancing Translational Sciences (NCATS), 2011).

In all, about 310,000 compounds went through this assay and about 18,000 (5.8%) were called active. A call without a number means that no potency is given here. Not shown: some 22% with an inconclusive outcome. The sample holds actives, similar compounds and a random draw of the others, so the mix is not that of the screen. Calls come from the whole dose curve; as a rule, active = well fitted inhibition curve with a large enough effect; inconclusive = small, poorly fitted or top-dose-only effect, or another doubt; inactive = no such curve, though single readings can be large or run the other way.
Potency is the fitted concentration of half-maximal effect.

A short description of the assay: Primary qHTS for delayed death inhibitors of the malarial parasite plastid, 48 hour incubation. To be noted: P. falciparum luciferase growth in erythrocytes; series mostly up to 28.7 µM. Put shortly:
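Luminescence readout; reporter = integrated firefly luciferase in P. falciparum. RBC culture at 2% hematocrit, 0.1% parasitemia final, 37 C/5% CO2; decreased signal taken as growth inhibition.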
In the case of `CC(=O)c1ccc(S(=O)(=O)Nc2ccc(-c3ccc4nncn4n3)cc2)cc1`, the Potency entry is “inactive”. As for `Cc1occc1-c1nnc(SCC(=O)NC2(C#N)CCCC2)n1C`, the Potency result is “inactive”. On to `O=C(Nc1ccc(-c2cscn2)cc1)C1CCCN(Cc2ccc(CO)o2)C1` (centres undefined), for which the Potency entry was “inactive”. For the molecule `COc1cccc2cc(C(=O)NCc3ccc(C)cc3)c(=N)oc12`, the Potency entry is “inactive”. Take `COc1ccc2c(c1)C=CC1(O2)N(CCO)c2ccccc2C1(C)C` (centres undefined): the Potency was 13.1 µM (active). In the case of `C[n+]1ccc(C(=O)NCc2ccccc2)cc1`, the Potency entry is “inactive”.

Turning to `CN(C(=O)COC(=O)CNC(=O)C12CC3CC(CC(C3)C1)C2)c1ccccc1`, the Potency entry was “inactive”.

As to `O=C(N/N=C/c1ccc(O)c2ccccc12)c1cccnc1`, the Potency entry was “inactive”. In the case of `CC1CC1C(=O)OCC(=O)Nc1cccc(F)c1` (centres undefined), the Potency entry was “inactive”.

For the molecule `CCN(C(=O)CSc1ncnc2c1cnn2-c1ccccc1)C1CCS(=O)(=O)C1` (centres undefined), the Potency entry is “inactive”. As for `Cc1c(Cl)c([N+](=O)[O-])nn1CC(=O)NCCCN1CCOCC1`, the Potency entry was “inactive”. Take `CCOCCCNC(=O)c1cc2c(=O)n3ccccc3nc2s1`: the Potency entry is “inactive”.

Consider `COc1ccc(CC(NC(C)=O)C(=O)NC2CCN(C(=O)c3ccc(Cl)cc3)CC2)cc1` (centres undefined), for which the Potency result is “inactive”. On the same count and under the same terms, with `CCn1c2ccccc2c2cc(NC(=O)C/C(C)=N/NC(=O)c3ccccc3N)ccc21` the figure was 11.7 µM (active); with `CCc1nn(CC(=O)N2CCN(CC)CC2)c(=O)c2cccn12`, “inactive”; with `CCOc1ccccc1NS(=O)(=O)c1cc2c3c(c1)C(C)C(=O)N3CCC2` (centres undefined), “inactive”.

On to `CCN(CC)c1ccc2cc(C(N)=O)/c(=N\NC(=O)c3ccncc3)oc2c1`, for which the Potency result is “inactive”. Same read-out and setting: with `CC(C)(C)C1CCC(C(=O)NCC(c2cccs2)N2CCOCC2)CC1` (centres undefined) the entry was “inactive”. Still for that read-out and setting: with `CCCCCCn1c(SCC(=O)c2ccccc2)nc2c1c(=O)[nH]c(=O)n2C` the entry was “inactive”. For `COc1cc(CN2CCCC(C(=O)c3ccc(SC)cc3)C2)cc(Cl)c1O` (centres undefined), the Potency is 11.7 µM (active).

`Cc1onc(-c2ccc(Cl)cc2)c1-c1ccnn1S(=O)(=O)c1ccc(Cl)cc1`: the Potency is 1.04 µM (active). Regarding `COc1ccccc1CNC(=O)c1ccc(N(C)S(=O)(=O)c2ccc(C)cc2)cc1`, the Potency result was “inactive”. On to `CCN(CC)C(=O)CC(c1ccc2c(c1)OCO2)c1c(OC)cc(OC)c2c(-c3ccccc3)cc(=O)oc12` (centres undefined), for which the Potency is 11.7 µM (active). On the same count and under the same terms, the entry for `COc1ccc(NC(=O)CN(C)C(=O)c2ccc(COc3ccccc3)o2)cc1` is “inactive”. For the molecule `CCC(=O)Nc1ccccc1C(=O)N1CCN(Cc2ccccc2)CC1`, the Potency entry was “inactive”. With `CC(C)(C)C(=O)CSc1ccc(S(=O)(=O)N2CCCC2)cn1`, the Potency entry is “inactive”. Regarding `CCc1ccc(NC(=O)Cn2nnc(C(=O)NCc3ccc4c(c3)OCO4)c2N)cc1`, the Potency result was “inactive”. Turning to `CN(C(=O)CN1C(=O)NC(C)(CCc2ccccc2)C1=O)c1ccccc1` (centres undefined), the Potency result was “inactive”. On to `CCc1ccccc1S(=O)(=O)Cc1ccc(C(=O)NCCc2ccccc2)o1`, for which the Potency result was “inactive”. In the case of `COc1cccc(NC(=O)C2c3cc(OC)c(OC)cc3C(=O)N(C)C2c2cccnc2)c1` (centres undefined), the Potency is 8.28 µM (active). With `Cc1ccc(C)c(S(=O)(=O)Nc2cc(C)on2)c1`, the Potency result is “inactive”. The same measure, in the same setting: with `CS(=O)(=O)N1CCCC(C(=O)Nc2ccccc2C(F)(F)F)C1` (centres undefined) the entry was “inactive”. In the case of `CC(C)(C)NC(=O)C(c1ccco1)N(Cc1ccc2c(c1)OCO2)C(=O)Cn1nnc2ccccc21` (centres undefined), the Potency was 8.28 µM (active).

In the case of `Cc1ccc(C)c(S(=O)(=O)Nc2cccc(-n3cnnn3)c2)c1`, the Potency entry is “inactive”.

For `Brc1ccc(Nc2c3c(nc4ncnn24)CCC3)cc1`, the Potency is 0.586 µM (active). As for `O=C(Nc1ccc2c(c1)OCO2)C1CC1(Cl)Cl` (centres undefined), the Potency entry is “inactive”. With `C=CCn1c(CCc2ccc(OC(C)C)cc2)n[nH]c1=S`, the Potency result was “inactive”.

`Cc1ccc(CNC(=O)C(=O)c2cn(CC(=O)N3CCCC3)c3ccccc23)cc1`: the Potency result was “inactive”. The same measure, in the same setting: the entry for `CC(=O)NCCc1ccc(S(=O)(=O)Nc2ccc(C)c(S(=O)(=O)N3CCOCC3)c2)cc1` is “inactive”; for `COc1cc(NC(=O)CSC(=S)N2CCCC2)c(OC)cc1Cl` it is “inactive”. Consider `Cc1cccc(NS(=O)(=O)c2ccc(-c3cnc(C4CC4)o3)cc2)c1`, for which the Potency entry was “inactive”.

In the case of `COc1ccc(C(C)NC(=O)C23CC4CC(CC(C4)C2)C3)cc1` (centres undefined), the Potency entry was “inactive”.

As to `Cc1cc(C)c(C2C3=C(Nc4c2c(C)nn4-c2ccccn2)c2ccccc2C3=O)c(C)c1` (centres undefined), the Potency was 9.28 µM (active).

Regarding `Cc1ccc(S(=O)(=O)NCC(=O)N2CCOCCOCCOCCOCC2)cc1`, the Potency entry is “inactive”. With `O=C(CC(c1ccccc1)c1cc(Cl)ccc1O)NCCN1CCOCC1` (centres undefined), the Potency entry was “inactive”. Regarding `Cc1ccc(F)cc1NC(=O)Cc1nn(C)c(=O)c2ccccc12`, the Potency result is “inactive”. In the case of `CCN1CCN(C(=O)N(Cc2ccc(Cl)cc2)S(=O)(=O)c2ccc(C)cc2)CC1`, the Potency entry is “inactive”. Same read-out and setting: with `COc1ccc(S(=O)(=O)NC(C)C(=O)NCc2ccncc2)cc1Cl` (centres undefined) the entry was “inactive”. Turning to `Cc1noc(C)c1COC(=O)c1cc2ccccc2cc1O`, the Potency result was “inactive”. On to `C=CCn1c(SCc2ccccc2)nc2c1c(=O)[nH]c(=O)n2C`, for which the Potency entry was “inactive”. As for `COc1cc(C(=S)N2CCOCC2)cc(OC)c1OC(=O)c1ccc([N+](=O)[O-])cc1[N+](=O)[O-]`, the Potency entry was “inactive”. Still for that read-out and setting: with `CC(=O)c1ccc(S(=O)(=O)NCc2nnnn2-c2ccccc2)cc1` the entry was “inactive”.

Consider `Cc1cccnc1CCNC(=O)C1CCC(=O)N(Cc2cccc(F)c2)C1` (centres undefined), for which the Potency result is “inactive”.

As for `Cc1ccc(CN(CC(=O)NCC2CCCO2)S(=O)(=O)c2ccc(C)cc2)cc1` (centres undefined), the Potency result was “inactive”.

As to `COc1ccc(CN(C)C(=O)Cc2c[nH]c3ccccc23)c(OC)c1OC`, the activity change, negative = inhibition was 13.9% [at 0.00184 µM] (inactive). `CCOC(=O)C1CN(S(=O)(=O)c2ccc(OC)cc2)c2cc(Cl)ccc2O1` (centres undefined): the activity change, negative = inhibition is -15.5% [at 0.00184 µM] (inactive). On to `CC(=C1C(=O)c2ccccc2C1=O)N1CCN(c2ccccn2)CC1`, for which the Potency entry was “inactive”.

As to `CCn1cc(C(=O)NCCO)c(=O)c2cc(F)c(N3CCN(C)CC3)cc21`, the Potency result is “inactive”.

With `Cc1onc(-c2ccccc2)c1C(=O)N1CCOCC1`, the Potency result is “inactive”. Consider `CCOC(CNC(=O)C1CCN(S(=O)(=O)c2ccc3nc4c(c(C(=O)O)c3c2)CC(C)CC4)CC1)OCC` (centres undefined), for which the Potency result was “inactive”. Still for that read-out and setting: with `COc1ccc(C(=O)Nc2ccc(NC(=O)C(C)C)nc2)cc1` the entry was “inactive”. On the same count and under the same terms, with `Cn1c(=O)c2ccccc2n(CC(=O)Nc2ccc3c(c2)OCCO3)c1=O` the entry was “inactive”; with `O=C1c2ccccc2C2=Nc3ccccc3SC(c3ccccc3F)C12` (centres undefined), 0.329 µM (active); with `CC1Cc2nc(SCC(=O)Nc3ccccc3F)n(C)c(=O)c2S1` (centres undefined), 7.38 µM (active). The same measure, in the same setting: the entry for `CC(C)C(NC(=O)c1c(F)cccc1F)C(=O)NCc1ccncc1` (centres undefined) is “inactive”.

Consider `COc1ccc(C2(CNC(=O)Cc3ccc(OC)c(OC)c3)CCCC2)cc1`, for which the Potency entry was “inactive”. Regarding `Cc1cccnc1NC(=O)c1cccc(S(=O)(=O)N2CCN(c3ccc(F)cc3)CC2)c1`, the Potency entry was “inactive”. As for `Cc1cc(OC(=O)c2ccc(OC(C)C)cc2)c([N+](=O)[O-])c(=O)[nH]1`, the Potency entry is “inactive”. Turning to `Cc1nn(CC(=O)N2CCCCC2)c(=O)c2nn(-c3ccccc3)c(C)c12`, the Potency entry is “inactive”. `O=C(Nc1ccncc1)c1cc(-c2ccccn2)nc2ccc(Br)cc12`: the Potency entry is “inactive”.

Regarding `COc1ccc(NC(=O)C2=CC(c3ccc(OC)c(OC)c3)=NS(=O)(=O)N2C)cc1`, the Potency is 14.7 µM (active). On the same count and under the same terms, with `CCC1=C(OC(=O)N(CC)CC)N2C(=O)OC(=NCC3CC3)[C@]2(C)[C@H]2C1=CC[C@H]1C(=O)N(CC(=O)OC)C(=O)[C@H]12` the entry was “inactive”; with `O=C1COc2ccc(S(=O)(=O)NCCc3ccc(Cl)cc3)cc2N1`, “inactive”; with `N#Cc1cccc(NC(=O)C2CCCN(C(=O)c3ccc(Cl)cc3)C2)c1` (centres undefined), 9.28 µM (active). For the molecule `Cc1cccc(NC(=O)Nc2cccc(Oc3c(F)c(F)c(F)c(F)c3F)c2)c1`, the Potency is 4.15 µM (active). Regarding `CC(C)C(=O)NCC(c1cccs1)S(=O)(=O)c1ccc(F)cc1` (centres undefined), the Potency entry was “inactive”.

On to `O=C(OCCN=C1NS(=O)(=O)c2ccccc21)c1cccc([N+](=O)[O-])c1`, for which the Potency result was “inactive”. `COc1ccc(C(=O)CCC(=O)Nc2cccnc2)c(OC)c1`: the Potency result is “inactive”.

On to `O=C(Cc1ccc([N+](=O)[O-])cc1)Nc1ccc(C(=O)N2CCOCC2)cc1`, for which the Potency entry was “inactive”. The same measure, in the same setting: the entry for `CCn1c(SCC(=O)NC2CC2)nnc1-c1ccccn1` is “inactive”; for `COc1ccc(C(CNC(=O)c2ccc(NS(=O)(=O)c3ccc(F)c(C)c3)cc2)N(C)C)cc1` (centres undefined) it is 14.7 µM (active); for `CC[C@@H](C)[C@H](NC(=O)CCc1c(C)c2cc3c4c(oc3c(C)c2oc1=O)CCCC4)C(=O)O` it is “inactive”. Turning to `Cc1cc(C)c(S(=O)(=O)N2CCC(C(=O)OCc3c(C)noc3C)CC2)c(C)c1`, the Potency was 11.7 µM (active).

Regarding `Cc1ccsc1C(=O)NCCc1ccco1`, the Potency entry is “inactive”. Consider `COc1ccc([C@@H]2[C@@H]3C(=O)N(C(C)(C)C)C(=O)[C@@H]3[C@]3(Cc4ccccc4)C(=O)N(c4cccc(Br)c4)C(=O)N23)cc1`, for which the Potency was 2.62 µM (active).

As to `CC(C)NS(=O)(=O)c1ccc(OCC(=O)NC2CCCCCC2)cc1`, the Potency entry was “inactive”. Same read-out and setting: the figure for `COc1cccc(N2C(=O)C3CCCN3C2c2ccc(F)cc2)c1` (centres undefined) is 10.4 µM (active); for `O=C(NC1CC1)C(Cc1ccccc1)NS(=O)(=O)c1ccccc1F` (centres undefined) it is “inactive”; for `CC(C)(C)NC(=O)C(c1ccc(Cl)cc1)N(CCO)C(=O)c1snc(C(N)=O)c1N` (centres undefined) it is 6.57 µM (active). As for `CCN(c1ccccc1)S(=O)(=O)c1cccc(C(=O)O)c1`, the Potency result was “inactive”. Take `COc1cccc(NC(=O)CN(C)C(=O)CSCc2nc3scc(-c4cccs4)c3c(=O)[nH]2)c1`: the Potency entry was “inactive”. Take `CC(=O)N1CCC(C(=O)OCc2ccc(Cl)cc2)(c2ccccc2)CC1`: the Potency result was “inactive”.

On to `Cc1ccccc1N1CCN(C2CCCN(C(=O)c3cn4c(C)cccc4n3)C2)CC1` (centres undefined), for which the Potency entry is “inactive”. Consider `CCCSc1nc2c(c(=O)[nH]c(=O)n2C)n1CCc1ccccc1`, for which the Potency result is “inactive”. In the case of `O=C(c1cn(-c2ccccc2)nc1-c1cccnc1)N1CCN(S(=O)(=O)c2ccccc2F)CC1`, the Potency was 11.7 µM (active).

As for `CCOC(=O)Cc1csc(SCC(=O)Nc2ccc(C)cc2F)n1`, the Potency result was “inactive”.

As for `CNC(=O)O/N=C(\N)Cc1csc2ccc(Cl)cc12`, the Potency is 3.7 µM (active). `CCOc1ccc(-c2nnc(-c3ccco3)o2)cc1`: the Potency entry is “inactive”. As to `CCCCN1C(=O)C(C)=C(C)C1OCCc1ccc(OC)c(OC)c1` (centres undefined), the Potency entry is “inactive”.
